Compounds with a hit are over-represented: about 7.7% of the library has one in this group of screens.
NOMO-1 viab: NOMO-1 AML cell viability reduction, primary screen, STK33 inhibitor project, CellTiter-Glo luminescence. NOMO-1 AML viability, 72 h. inhibition, % (no concentration beside the values). 37,000 tested, 7.5% active; in the data active means inhibition above about 80%; inconclusive means no clear call, values can overlap the other calls
Shh pathway inh: Hedgehog pathway signaling inhibitors, primary screen, luminescence, Shh-LIGHT2 cells, Gli-luciferase. Shh-LIGHT2 Gli-luciferase reporter, 30 h. inhibition, % (concentration not given with the values). 22,000 tested, 2.1% active. AID 2313, 2010;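 active means mean inhibition across valid replicates above about 65%, limit read from the data; inconclusive means mean under the limit, yet half or more replicates past it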;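 further: pathway switched on by Shh-conditioned medium diluted 1 in 25 in low serum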
PD-1 reverse act: activators reversing PD-1 mediated T-cell inhibition, primary screen, luminescence, primary human CD4 T cells, PD-L1 beads. 29,000 tested, under 10 active. CellTiter-Glo 96 h. activation, % (test concentration not listed); call rule not given here
Of the large screens only hits and unclear results are named; the others gave an inactive call.

Cc1noc(C)c1NC(=O)Nc1cccc2c1O[C@@H](CN(C)S(C)(=O)=O)[C@H](C)CN([C@H](C)CO)C2=O	none
C[C@@H]1CN([C@H](C)CO)C(=O)Cc2cc(NS(=O)(=O)c3ccccc3)ccc2O[C@H]1CN(C)Cc1ccc(-c2ccccc2)cc1	NOMO-1 viab inconclusive
CCn1c(NCc2ccccc2O)nc2ccccc21	none (no result: Shh pathway inh, PD-1 reverse act)
C[C@@H]1CN([C@H](C)CO)C(=O)c2cc(NC(=O)CCC(F)(F)F)ccc2O[C@H]1CN(C)Cc1ccc(Oc2ccccc2)cc1	NOMO-1 viab 85 (no result: Shh pathway inh, PD-1 reverse act)
Cc1oc2c(c1C(=O)N1CCC(C)CC1)C(=O)c1ccccc1C2=O	NOMO-1 viab 113
NNC(=O)CNC(=O)c1ccccc1	none
C[C@@H]1CN([C@H](C)CO)C(=O)Cc2cc(NS(=O)(=O)c3ccc(F)cc3)ccc2O[C@@H]1CN(C)Cc1ccc(-c2ccccc2)cc1	NOMO-1 viab inconclusive
C[C@H]1CN([C@@H](C)CO)C(=O)c2cc(NC(=O)Nc3ccc(C(F)(F)F)cc3)ccc2O[C@@H]1CN(C)Cc1ccc(C(=O)O)cc1	none (no result: Shh pathway inh)
CCC(C)NC(=O)c1ccc(N(CC)CC)cc1 (configuration not stated)	none
CC1(C)CC[C@]2(C(=O)O[C@@H]3O[C@H](CO[C@@H]4O[C@H](CO)[C@@H](O)[C@H](O)[C@H]4O)[C@@H](O)[C@H](O[C@@H]4O[C@H](CO)[C@@H](O)[C@H](O)[C@H]4O)[C@H]3O)CC[C@]3(C)C(=CCC4[C@@]5(C)CC[C@H](O)[C@@](C)(C(=O)O)C5CC[C@]43C)C2C1 (some centres not stated)	none
Cc1ccc(Cn2nc(C)cc2C(=O)Nc2ccc(C)cc2)cc1	none
CC(CC(N)=O)OC(=O)c1cc(Cl)cc(O)c1O (configuration not stated)	NOMO-1 viab 88
COc1ccc([N+](=O)[O-])cc1NC(=O)CCSc1ccc(C)cc1	none (no result: Shh pathway inh)
CC(=O)Nc1cccc(-c2nn3c(C)nnc3s2)c1	none
Cc1noc(C)c1S(=O)(=O)Nc1ccc2c(c1)CC(=O)N([C@@H](C)CO)C[C@H](C)[C@@H](CN(C)Cc1ccc(-c3ccccc3)cc1)O2	NOMO-1 viab 85.6
O=C1CCCC2=C1C(c1ccccc1Cl)N=C(Nc1nc3ccccc3s1)N2 (configuration not stated)	NOMO-1 viab 116
COc1ccc(CN(C)C[C@@H]2OCCCC[C@@H](C)Oc3ccc(NC(=O)Nc4ccc(OC)cc4)cc3C(=O)N([C@H](C)CO)C[C@@H]2C)cc1	none
N#CCCn1cc(CO)c(-c2ccc(Cl)cc2)n1	none (no result: Shh pathway inh)
C[C@@H]1CN([C@H](C)CO)C(=O)c2cc(NC(=O)Nc3ccc(C(F)(F)F)cc3)ccc2O[C@@H]1CN(C)Cc1ccc(Cl)c(Cl)c1	NOMO-1 viab 113.6
CCc1ccc(NC(=O)Cn2cnc3ccccc3c2=O)cc1	none (no result: Shh pathway inh)
CNC(=O)CN(c1cc([N+](=O)[O-])ccc1OC)S(C)(=O)=O	none (no result: Shh pathway inh)
Cc1ccccc1NC(=O)c1ccccc1NC(=O)c1ccccc1	none
CCn1c(SCC(=O)c2ccc(OC)cc2)nnc1-c1ccc(C)cc1	none (no result: Shh pathway inh)
C[C@@H]1CN([C@@H](C)CO)C(=O)c2cc(NC(=O)Nc3ccccc3)ccc2O[C@H]1CN(C)Cc1ccc(-c2ccccc2)cc1	NOMO-1 viab 112
C[C@@H]1CN([C@@H](C)CO)C(=O)Cc2cc(NS(=O)(=O)c3ccc(Cl)cc3)ccc2O[C@@H]1CN(C)CC1CC1	none (no result: Shh pathway inh, PD-1 reverse act)
COc1ccc(S(=O)(=O)N2CCOCC2)cc1C(=O)NCCN1CCOCC1	none (no result: Shh pathway inh)
Cc1ccc(S(=O)(=O)Nc2ccc3c(c2)CC(=O)N([C@H](C)CO)C[C@@H](C)[C@H](CN(C)Cc2ccc(-c4ccccc4)cc2)O3)cc1	NOMO-1 viab 95.2
COC(=O)CSc1nnc(-c2sc3ccccc3c2Cl)n1-c1ccc(OC)cc1	NOMO-1 viab 85 (no result: Shh pathway inh)
O=C(Nc1ccccc1C(=O)NCc1ccco1)c1ccccc1I	none (no result: Shh pathway inh)
CC1(C)Cc2c(sc3ncn4nc(-c5ccccc5)nc4c23)C(C)(C)N1	NOMO-1 viab 117
C[C@@H]1CN([C@H](C)CO)C(=O)c2cccc(NC(=O)c3nc4ccccc4s3)c2O[C@@H]1CN(C)Cc1ccc(Cl)c(Cl)c1	none
CCN(CC)CCNc1ncnc(N)c1[N+](=O)[O-]	none (no result: Shh pathway inh, PD-1 reverse act)
O=c1oc(-c2cccc(Cl)c2)nc2c1cnn2-c1ccccc1	NOMO-1 viab 115
CC(C)=CCC1C(=O)C(=O)c2ccccc2C1=O (configuration not stated)	none (no result: PD-1 reverse act)
C[C@@H]1CCCCO[C@H](CN(C)Cc2ccccc2)[C@@H](C)CN([C@H](C)CO)C(=O)c2cc(NC(=O)Nc3ccc(F)cc3)ccc2O1	Shh pathway inh 67
C[C@@H]1CN([C@H](C)CO)C(=O)Cc2cc(NC(=O)CCC(F)(F)F)ccc2O[C@H]1CN(C)Cc1ccc(Oc2ccccc2)cc1	NOMO-1 viab 94
C[C@@H]1CN([C@H](C)CO)C(=O)c2cccc(NC(=O)C3CCCCC3)c2O[C@@H]1CN(C)Cc1ccc(Oc2ccccc2)cc1	none
COC(=O)c1cc(NC(=O)CSc2nc(C)cc(C)n2)cc(C(=O)OC)c1	NOMO-1 viab 113.8 (no result: Shh pathway inh)
C[C@@H]1CN([C@H](C)CO)C(=O)Cc2cc(NC(=O)Nc3ccc(C(F)(F)F)cc3)ccc2O[C@H]1CN(C)C(=O)NC1CCCCC1	none (no result: PD-1 reverse act)
